Test [1] deals with Plasmodium falciparum Sir2 (PF13_0152, Sir2A). The experiment in a line: Plasmodium falciparum Sir2A binding compounds – biochemical, small-molecule microarray, 635 nm fluorescence, primary screen (AID 1098).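 Further: score merges spot fluorescence intensity with its signal-to-noise ratio.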 As to conditions: fluorescence 635 nm, higher = more signal.
Test [2] is described as follows: probe aDKK1 binding to arrayed compounds – biochemical, biotinylated probe, 635/667 nm fluorescence, primary screen (AID 1099).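 Further: score merges 667nm spot fluorescence with signal to noise across triplicate slides.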 The settings on record: small-molecule microarray, higher = more signal.
Test [3] can be described thus: probe aCHRDL2 binding to arrayed compounds – biochemical, biotinylated probe, 635/667 nm fluorescence, primary screen (AID 1100). The settings on record: small-molecule microarray, higher = more signal.
The nature of test [4]: change in splice reporter luminescence, either direction, cell-based, HEK293, spliceosome inhibition project, primary screen (AID 1101).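 Further: HEK293 cells carrying a splicing-competent luciferase reporter gene; test concentration not given here.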 The settings on record: HEK293 splicing luciferase reporter, 24 h, higher = more signal, called active from +8 up or from −8 down.
The target in test [5] is Fibroblast growth factor 10 (Homo sapiens) (UniProt O15520). The experiment in a line: compounds binding fibroblast growth factor 10 – biochemical, small-molecule microarray, 635 nm fluorescence, primary screen (AID 1102). As to conditions: FGF10 binding, fluorescence 635 nm, higher = more signal.
The subject of test [6] is glycogen synthase kinase-3 (GSK3A per assay name; protocol says GSK3B). Description: compounds binding glycogen synthase kinase-3 – biochemical, small-molecule microarray, 635 nm fluorescence, GSK3A, primary screen (AID 1103). Further: the record names both GSK3A and GSK3B. As to conditions: fluorescence 635 nm, higher = more signal.
The target in test [7] is Epidermal growth factor receptor (Homo sapiens) (UniProt P00533). Description: compounds binding epidermal growth factor receptor – biochemical, small-molecule microarray, 635 nm fluorescence, primary screen (AID 1104).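 Further: score merges 667 nm emission intensity with spot signal to noise over triplicate slides.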 As to conditions: EGFR binding, higher = more signal.
Test [8] addresses Follistatin-related protein 3 (Homo sapiens) (UniProt O95633). The experiment in a line: compounds binding follistatin-related protein 3 – biochemical, small-molecule microarray, 635 nm fluorescence, primary screen (AID 1105).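 Further: score merges emission near 667 nm and signal to noise per printed spot across three slides.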 As to conditions: FSTL3 binding, higher = more signal.
In test [9] the target is Dickkopf-related protein 1 (Homo sapiens) (UniProt O94907). The experiment in a line: small molecules binding DKK1 protein – biochemical, small-molecule microarray, 635 nm fluorescence scan, primary screen (AID 1106).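 Further: score merges emission near 667 nm with signal to noise over three replicate slides.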 As to conditions: higher = more signal.
Test [10] concerns Inhibin beta A chain (activin A). The experiment in a line: small molecules binding activin A – biochemical, small-molecule microarray, 635 nm fluorescence scan, primary screen (AID 1107).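 Further: mouse activin A protein probed at 4.33 µg/mL on printed slides; score merges bound-protein fluorescence near 667 nm with spot signal-to-noise.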 As to conditions: INHBA, higher = more signal.
In test [11] the test system is Human papillomavirus type 1a protein E7 (residues 44-93). The experiment in a line: small molecules binding HPV E7 44-93 – biochemical, small-molecule microarray, residues 44-93, 635 nm fluorescence, primary screen (AID 1108).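 Further: E7 fragment applied at 1 µg/mL in TBST for 1 h at 4 C; score combines spot fluorescence with its signal to noise ratio.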 As to conditions: fluorescence 635 nm, higher = more signal.
Test [12] is described as follows: hepatitis C replication reporter changes, two-sided – Huh7 cells, luciferase reporter, HCV replication inhibitor project, primary screen (AID 1109).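 Further: huh7 hepatoma cells harbouring a luciferase neomycin HCV replicon reporter; luciferase luminescence as measure of HCV replicon replication; test concentration not given here.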 The settings on record: Huh7 HCV replicon luciferase reporter, 48 h; higher = more signal. A general note: A reporter such as luciferase makes a cellular process visible.
Test [13] concerns the target Left-right determination factor 2 (Homo sapiens) (UniProt O00292). Description: small molecules binding LEFTY2 protein – biochemical, small-molecule microarray, 635 nm fluorescence scan, primary screen (AID 1110). As to conditions: higher = more signal.
Test [14] concerns the target Calmodulin-1 (Homo sapiens) (UniProt P0DP23). The experiment in a line: small molecules binding calmodulin-1 with EGTA – biochemical, small-molecule microarray, Cy5-labelled CALM1, profiling panel (AID 1111).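 Further: labelled calmodulin applied in Tris saline Tween buffer holding calcium plus EGTA and DTT.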 As to conditions: Cy5-CALM1 binding fluorescence, higher = more signal.
Test [15] has the same target. The experiment in a line: small molecules binding Ca-loaded calmodulin-1 – biochemical, small-molecule microarray, Cy5-labelled CALM1, plus calcium, artefact control for SMM control-protein annotation, profiling panel (AID 1112).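 Further: score merges spot fluorescence with signal to noise from triplicate slides.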 As to conditions: Cy5-CALM1 binding fluorescence, higher = more signal.
A short description of test [16]: probe aWnt5a binding to arrayed compounds – biochemical, biotinylated probe, 635/667 nm fluorescence, primary screen (AID 1113).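 Further: score merges 667 nm fluorescence intensity with signal-to-noise per printed feature.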 The settings on record: small-molecule microarray, higher = more signal.
Test [17] can be described thus: probe aShh binding to arrayed compounds – biochemical, biotinylated probe, 635/667 nm fluorescence, primary screen (AID 1114).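 Further: probe is biotin-labelled aShh protein from a stem cell growth factor screen; measures binding of labelled protein to compounds printed on the slide; score merges feature fluorescence at 667 nm with signal-to-noise.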 As to conditions: small-molecule microarray, higher = more signal.
Test [18] can be described thus: probe aNog binding to arrayed compounds – biochemical, biotinylated probe, 635/667 nm fluorescence, primary screen (AID 1115).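 Further: probe is biotinylated aNog protein used at 0.15 µg/mL for 1 h at 4 C; z-score combines 667 nm fluorescence of each spot with its signal to noise.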 As to conditions: small-molecule microarray, higher = more signal.
The target in test [19] is Torsin-1A-interacting protein 1 (Homo sapiens) (UniProt Q5JTV8). The experiment in a line: compound microarray binding of lysate hLAP1 – cell lysate, small-molecule microarray, COS7 lysate, 635/667 nm fluorescence, primary screen (AID 1116). As to conditions: 635 nm fluorescence, higher = more signal.
Test [20] has as its target Alpha-bungarotoxin (Bungarus multicinctus) (UniProt P60615). Description: compounds binding labelled alpha-BTX control protein – biochemical, small-molecule microarray, Alexa647 label, 635/667 nm fluorescence, artefact control for SMM control protein annotation, profiling panel (AID 1117). As to conditions: alpha-BTX-A647 binding fluorescence, higher = more signal.

Activity calls are given as the source filed them.

Sequence of Fibroblast growth factor 10 (Homo sapiens) (O15520 whole entry, looked up): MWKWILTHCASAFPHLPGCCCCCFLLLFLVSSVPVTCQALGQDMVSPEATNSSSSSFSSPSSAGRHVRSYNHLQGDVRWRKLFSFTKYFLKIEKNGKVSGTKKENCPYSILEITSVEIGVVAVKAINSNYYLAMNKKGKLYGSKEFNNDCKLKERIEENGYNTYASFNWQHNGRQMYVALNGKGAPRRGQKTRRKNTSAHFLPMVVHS
Sequence of Follistatin-related protein 3 (Homo sapiens) (O95633 whole entry, looked up): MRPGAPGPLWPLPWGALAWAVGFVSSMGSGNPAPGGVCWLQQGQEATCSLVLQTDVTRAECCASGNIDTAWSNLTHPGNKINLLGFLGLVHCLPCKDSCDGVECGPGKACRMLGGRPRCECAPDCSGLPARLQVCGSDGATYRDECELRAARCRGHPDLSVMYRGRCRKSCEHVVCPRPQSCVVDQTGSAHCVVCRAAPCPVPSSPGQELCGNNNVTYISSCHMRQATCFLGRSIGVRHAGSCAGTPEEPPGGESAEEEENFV
Sequence of Epidermal growth factor receptor (Homo sapiens) (P00533 whole entry, looked up): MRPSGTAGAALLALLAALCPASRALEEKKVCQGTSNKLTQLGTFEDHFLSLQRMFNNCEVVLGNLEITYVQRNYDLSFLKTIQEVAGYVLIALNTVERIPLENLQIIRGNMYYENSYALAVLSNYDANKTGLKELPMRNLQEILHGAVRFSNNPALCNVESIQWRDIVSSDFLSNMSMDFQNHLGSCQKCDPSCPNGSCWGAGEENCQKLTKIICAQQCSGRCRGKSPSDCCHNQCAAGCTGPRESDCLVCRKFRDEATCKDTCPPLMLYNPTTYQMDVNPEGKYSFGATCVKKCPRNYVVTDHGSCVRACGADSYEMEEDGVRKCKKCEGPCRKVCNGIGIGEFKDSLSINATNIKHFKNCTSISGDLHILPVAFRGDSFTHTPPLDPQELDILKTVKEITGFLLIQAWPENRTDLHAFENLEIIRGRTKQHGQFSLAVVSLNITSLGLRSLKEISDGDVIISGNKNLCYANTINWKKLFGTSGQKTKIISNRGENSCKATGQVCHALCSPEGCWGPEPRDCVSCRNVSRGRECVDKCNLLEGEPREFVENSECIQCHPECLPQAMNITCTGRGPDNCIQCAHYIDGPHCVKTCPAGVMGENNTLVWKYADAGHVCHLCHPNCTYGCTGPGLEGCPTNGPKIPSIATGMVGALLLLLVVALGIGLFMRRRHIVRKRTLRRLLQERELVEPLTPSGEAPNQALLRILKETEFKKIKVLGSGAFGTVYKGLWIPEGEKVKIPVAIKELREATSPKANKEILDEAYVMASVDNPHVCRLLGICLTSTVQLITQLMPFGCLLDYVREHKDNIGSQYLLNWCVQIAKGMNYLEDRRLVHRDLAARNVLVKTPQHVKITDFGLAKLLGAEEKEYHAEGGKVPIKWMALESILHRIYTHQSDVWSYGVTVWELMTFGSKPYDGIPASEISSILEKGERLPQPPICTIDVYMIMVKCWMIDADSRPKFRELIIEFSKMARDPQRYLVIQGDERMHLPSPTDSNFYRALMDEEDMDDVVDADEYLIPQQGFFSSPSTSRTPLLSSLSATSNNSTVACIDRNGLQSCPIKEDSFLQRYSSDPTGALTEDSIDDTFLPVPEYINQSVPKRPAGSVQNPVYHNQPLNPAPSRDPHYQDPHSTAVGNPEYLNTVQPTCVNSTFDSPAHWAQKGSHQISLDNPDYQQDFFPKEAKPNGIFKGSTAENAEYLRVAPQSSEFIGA
Sequence of Torsin-1A-interacting protein 1 (Homo sapiens) (Q5JTV8 whole entry, looked up): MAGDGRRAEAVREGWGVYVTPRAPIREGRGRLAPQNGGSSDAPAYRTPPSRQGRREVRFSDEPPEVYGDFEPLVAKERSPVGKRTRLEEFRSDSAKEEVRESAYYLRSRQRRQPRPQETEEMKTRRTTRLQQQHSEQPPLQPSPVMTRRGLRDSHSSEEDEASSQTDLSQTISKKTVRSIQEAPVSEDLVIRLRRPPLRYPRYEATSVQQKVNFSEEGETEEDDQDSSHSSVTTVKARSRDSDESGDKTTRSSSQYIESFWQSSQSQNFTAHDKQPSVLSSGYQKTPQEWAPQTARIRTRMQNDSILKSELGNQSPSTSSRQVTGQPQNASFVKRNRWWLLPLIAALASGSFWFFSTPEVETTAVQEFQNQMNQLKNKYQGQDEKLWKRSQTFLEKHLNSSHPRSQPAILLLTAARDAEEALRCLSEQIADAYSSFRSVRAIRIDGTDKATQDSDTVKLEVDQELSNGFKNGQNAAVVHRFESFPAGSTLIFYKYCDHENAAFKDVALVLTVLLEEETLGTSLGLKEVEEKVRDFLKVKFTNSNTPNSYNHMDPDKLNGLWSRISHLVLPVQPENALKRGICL
Sequence of Alpha-bungarotoxin (Bungarus multicinctus) (P60615 whole entry, looked up): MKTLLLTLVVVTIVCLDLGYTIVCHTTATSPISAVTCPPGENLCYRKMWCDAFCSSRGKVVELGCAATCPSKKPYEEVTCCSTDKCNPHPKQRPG
Sequence of Left-right determination factor 2 (Homo sapiens) (O00292 whole entry, looked up): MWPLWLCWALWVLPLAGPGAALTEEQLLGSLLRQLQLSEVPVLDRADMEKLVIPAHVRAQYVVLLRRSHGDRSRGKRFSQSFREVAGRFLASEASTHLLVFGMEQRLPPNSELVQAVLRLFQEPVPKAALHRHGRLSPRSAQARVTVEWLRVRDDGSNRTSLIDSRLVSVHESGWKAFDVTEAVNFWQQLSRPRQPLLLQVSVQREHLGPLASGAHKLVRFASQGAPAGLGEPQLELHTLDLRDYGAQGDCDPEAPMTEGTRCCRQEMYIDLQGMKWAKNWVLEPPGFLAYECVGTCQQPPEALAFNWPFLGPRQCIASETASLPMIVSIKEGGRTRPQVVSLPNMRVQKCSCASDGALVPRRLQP
Sequence of Dickkopf-related protein 1 (Homo sapiens) (O94907 whole entry, looked up): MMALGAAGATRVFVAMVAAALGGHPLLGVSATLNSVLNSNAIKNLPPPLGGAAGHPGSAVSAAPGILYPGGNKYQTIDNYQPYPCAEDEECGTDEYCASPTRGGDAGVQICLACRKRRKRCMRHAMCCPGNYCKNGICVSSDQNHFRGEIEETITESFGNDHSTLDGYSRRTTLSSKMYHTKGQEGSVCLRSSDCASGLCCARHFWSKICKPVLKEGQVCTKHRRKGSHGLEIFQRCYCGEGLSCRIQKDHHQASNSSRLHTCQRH

With `COCCCNC(=O)[C@]1(CCC(=O)OC(C)(C)C)N=C(c2ccc(OCCCO)cc2)O[C@@H]1c1ccccc1`, the composite z-score was 1.31 in [1]; 1.33 in [2]; 0.701 in [3]; 0.417 in test [5]; 1.28 in test [6]; -0.301 in test [7]. For the same compound, the composite z-score in test [8] was -0.47; in test [9] it was -0.261; in test [10], -0.497; in test [11] it was 1.49; in test [13] it was -0.737; in test [14] it was 1.59. In addition, the composite z-score in test [15] is 1; in [16], -0.0203; in test [17], -0.0248; in test [18], -0.0076; in [19] it was 1.49; in test [20], 1.6. Besides, the z-score was -0.307 (inactive) in test [4] and -0.151 in test [12].
In the case of `CN1C(=O)C2C=CC(C(O)C3CCCCC3)N(N3CCCCC3)C2C1=O` (stereo not given), the composite z-score in [1] is 1.15; in test [2], 0.429; in test [3], 0.833; in test [5] it was 1.06; in [6], 0.675; in test [7], 0.442. For the same compound, the composite z-score came out at 1.45 in [8]; 0.379 in [9]; 0.776 in test [10]; 1.47 in test [11]; 0.194 in test [13]; 0.407 in test [14]. Moreover, the composite z-score was -0.331 in test [15]; 0.164 in test [16]; 0.109 in test [17]; 1.31 in test [18]; 1.4 in [19]; 1.66 in test [20]. The z-score was 1.77 (inactive) in [4] and -0.306 in [12].
`CCCN1C(=O)[C@]2(Cc3ccccc3)N=C(c3ccc(OCCCO)cc3)O[C@@H]2c2ccccc21`: the composite z-score was found to be 1.25 in [1]; 0.206 in test [2]; 0.41 in test [3]; 1.24 in test [5]; 1.32 in [6]; 0.642 in [7]. For the same compound, the composite z-score stood at 0.928 in [8]; 0.223 in test [9]; 0.808 in test [10]; 1.06 in test [11]; 0.118 in test [13]; 1.14 in test [14]. Also, the composite z-score in test [15] was -0.422; in [16] it was 0.027; in [17], -0.231; in test [18], -0.646; in [19] it was 0.42; in [20], 1.33. Besides, the z-score in test [4] is -1.41 (inactive); in [12], -2.7.
As to `C=CC[C@@]1(C(=O)O)N=C(c2ccc(OCCCO)cc2)O[C@@H]1c1ccccc1`, the composite z-score in test [1] is 1.96; in test [2], -0.2; in test [3], 0.584; in test [5] it was -0.21; in test [6] it was 1.06; in [7], -1.9. The composite z-score is -1.15 in test [8]; -0.659 in test [9]; -0.361 in test [10]; 1.35 in test [11]; -1.5 in [13]; -0.815 in test [14]. Besides, the composite z-score in test [15] was -1.41; in [16], 0.499; in test [17], 0.265; in test [18], 2.02; in [19], 4.53; in test [20], 2.51. The z-score in test [4] is -0.701 (inactive); in [12], 0.0165.
For `CC(C)CCC[C@@H](C)[C@H]1CC[C@@]2(C)C3=C(CC[C@]12C)[C@@]1(C)CC[C@H](OC(=O)c2ccc(Br)cc2)C(C)(C)C1CC3` (stereo not given in full), the composite z-score in test [1] is 0.27; in [2], -0.153; in test [3], -0.331; in test [5], 0.609; in test [6] it was 0.55; in [7], 0.593. Further, the composite z-score in [8] is 0.506; in test [9], 0.391; in test [10] it was 0.26; in test [11] it was -0.298; in test [13] it was 0.711; in test [14], 0.132. The composite z-score was -0.442 in test [15]; -0.157 in [16]; -0.0977 in [17]; -0.18 in [18]; 0.162 in test [19]; 0.204 in test [20]. For the same compound, the z-score in test [4] is -1.13 (inactive); in test [12] it was 0.132.
In the case of `COc1cc(CO)cc(I)c1O[C@H]1C=C(C(=O)NCCO)C[C@@H](NCc2ccccc2F)[C@@H]1O`, the composite z-score in [1] was 0.947; in test [2], -0.28; in test [3], -0.18; in test [5], 1.06; in test [6] it was 0.417; in test [7], 0.152. The composite z-score in test [8] is 0.638; in test [9], 0.239; in [10] it was 0.0253; in test [11], 0.509; in test [13], 0.365; in test [14] it was -0.154. In addition, the composite z-score in test [15] was -0.327; in test [16] it was -0.264; in test [17], -0.138; in test [18], -0.103; in test [19] it was 1.4; in [20], 0.109. Besides, the figures for the z-score in test [4] and in [12] were -0.977 (inactive) and -2.62, respectively.

The record behind these values is PubChem BioAssay.
